Each structure is given as a SMILES string. Active and inactive are the calls of the source.

Assay [1] is described as follows: E. coli DRC41 culture turbidity changes, primary screen, E. coli filamentation inducer project, strain DRC41, OD650, 48 h (AID 1152).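 Note: E. coli MC1000 strain DRC41 lacking acrAB efflux pump and sulA.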 The note with it: E. coli DRC41 (acrAB sulA), higher = more signal, called active from +8 up or from −8 down.
The nature of assay [2]: small-molecule binders of probe aLefty1, primary screen, biochemical, small-molecule microarray, 635/667 nm fluorescence (AID 1153).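 Note: score merges spot fluorescence with signal-to-noise ratio from the scanned slide images.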 The settings on record: higher = more signal.
A short description of assay [3]: PSAC antagonists in infected red cells, primary screen, cell-based, P. falciparum Indochina, OD700, 1 h (AID 1154). The settings on record: P. falciparum Indochina infected RBC osmotic lysis, higher = more signal, called active from +8 up or from −8 down.
Assay [4] in a line: PSAC antagonists in infected red cells, primary screen, cell-based, P. falciparum Indochina, OD700, 2 h (AID 1155).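 Note: lysis reports solute entry through the parasite surface anion channel PSAC; channel blockers reduce lysis of infected cells.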 The note with it: P. falciparum Indochina infected erythrocytes, osmotic lysis OD700; higher = more signal, called active from +8 up or from −8 down.
Assay [5] is described as follows: osmotic lysis modulators in infected erythrocytes, primary screen, PSAC antagonist project, cell-based, P. falciparum Indochina, OD700, 3 h (AID 1156). The note with it: higher = more signal, called active from +8 up or from −8 down.
Assay [6] in a line: PSAC antagonists in infected red cells, primary screen, cell-based, P. falciparum Indochina, OD700, 18 h (AID 1157). The settings on record: P. falciparum Indochina infected erythrocytes, osmotic lysis OD700, 18 h; higher = more signal, called active from +8 up or from −8 down.
Assay [7] in a line: modulators of S6 phosphorylation in cells, primary screen, cell-based, A549, cytoblot, luminescence, serum-stimulated (AID 1158).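 Note: serum-stimulated A549 lung adenocarcinoma cells; signal is phosphorylated S6 detected by cytoblot immunostaining with HRP secondary.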 The note with it: A549 phospho-S6 cytoblot, 5 h, higher = more signal.
The target in assay [8] is NADPH oxidase 2 (Homo sapiens) (UniProt P04839). Description: NOX2-dependent H2O2 signal modulators, primary screen, NOX inhibitor project, cell-based, HEK293-NOX2, PMA-stimulated, Amplex Red fluorescence (AID 1159). Note: test concentration not given here. The settings on record: 45 min, higher = more signal, called active from +8 up or from −8 down.
NADPH oxidase 2 (Homo sapiens), sequence (P04839 whole entry, looked up): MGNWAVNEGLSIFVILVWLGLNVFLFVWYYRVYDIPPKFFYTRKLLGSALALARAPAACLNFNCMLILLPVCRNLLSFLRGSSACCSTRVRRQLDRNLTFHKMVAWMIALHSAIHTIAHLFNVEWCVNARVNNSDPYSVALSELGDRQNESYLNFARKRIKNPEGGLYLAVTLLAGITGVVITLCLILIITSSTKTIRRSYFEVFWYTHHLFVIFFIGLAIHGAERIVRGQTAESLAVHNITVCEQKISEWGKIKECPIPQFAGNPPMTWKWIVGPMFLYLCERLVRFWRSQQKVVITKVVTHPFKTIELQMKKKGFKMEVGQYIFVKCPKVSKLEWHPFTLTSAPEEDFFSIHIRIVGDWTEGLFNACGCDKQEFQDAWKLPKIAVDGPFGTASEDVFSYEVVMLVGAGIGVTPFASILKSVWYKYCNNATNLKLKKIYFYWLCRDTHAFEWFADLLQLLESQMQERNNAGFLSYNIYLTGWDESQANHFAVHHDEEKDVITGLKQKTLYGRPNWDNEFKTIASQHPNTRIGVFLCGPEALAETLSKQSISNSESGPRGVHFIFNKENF
Assay [9] addresses NADPH oxidase 4 (Homo sapiens) (UniProt Q9NPH5). The assay is described as follows: NOX4-dependent H2O2 signal modulators, primary screen, NOX inhibitor project, cell-based, HEK293-NOX4, tetracycline-induced, Amplex Red fluorescence (AID 1160). The note with it: 45 min, higher = more signal, called active from +8 up or from −8 down.
Assay [10] addresses NADPH oxidase 5 (Homo sapiens) (UniProt Q96PH1). Description: NOX5-dependent H2O2 signal modulators, primary screen, NOX inhibitor project, cell-based, HEK293-NOX5, Amplex Red fluorescence (AID 1161). The settings on record: HEK293-NOX5, ionomycin, 45 min, higher = more signal.

NADPH oxidase 4 (Homo sapiens), sequence (Q9NPH5 whole entry, looked up): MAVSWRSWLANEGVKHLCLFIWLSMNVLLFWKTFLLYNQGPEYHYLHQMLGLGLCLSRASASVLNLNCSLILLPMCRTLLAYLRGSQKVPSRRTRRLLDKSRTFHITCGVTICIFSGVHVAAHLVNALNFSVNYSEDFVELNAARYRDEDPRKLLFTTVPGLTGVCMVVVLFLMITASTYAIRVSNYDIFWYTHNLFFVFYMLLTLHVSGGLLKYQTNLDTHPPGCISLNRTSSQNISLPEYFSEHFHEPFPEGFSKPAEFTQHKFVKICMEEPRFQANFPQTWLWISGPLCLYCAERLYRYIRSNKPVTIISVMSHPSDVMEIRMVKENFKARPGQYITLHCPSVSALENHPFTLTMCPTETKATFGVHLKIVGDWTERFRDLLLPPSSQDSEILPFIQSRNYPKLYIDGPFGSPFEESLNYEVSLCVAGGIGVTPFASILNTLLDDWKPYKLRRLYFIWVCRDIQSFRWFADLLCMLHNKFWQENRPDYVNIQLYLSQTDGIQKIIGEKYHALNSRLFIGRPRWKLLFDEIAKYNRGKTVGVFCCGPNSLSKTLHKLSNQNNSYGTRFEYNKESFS
NADPH oxidase 5 (Homo sapiens), sequence (Q96PH1 whole entry, looked up): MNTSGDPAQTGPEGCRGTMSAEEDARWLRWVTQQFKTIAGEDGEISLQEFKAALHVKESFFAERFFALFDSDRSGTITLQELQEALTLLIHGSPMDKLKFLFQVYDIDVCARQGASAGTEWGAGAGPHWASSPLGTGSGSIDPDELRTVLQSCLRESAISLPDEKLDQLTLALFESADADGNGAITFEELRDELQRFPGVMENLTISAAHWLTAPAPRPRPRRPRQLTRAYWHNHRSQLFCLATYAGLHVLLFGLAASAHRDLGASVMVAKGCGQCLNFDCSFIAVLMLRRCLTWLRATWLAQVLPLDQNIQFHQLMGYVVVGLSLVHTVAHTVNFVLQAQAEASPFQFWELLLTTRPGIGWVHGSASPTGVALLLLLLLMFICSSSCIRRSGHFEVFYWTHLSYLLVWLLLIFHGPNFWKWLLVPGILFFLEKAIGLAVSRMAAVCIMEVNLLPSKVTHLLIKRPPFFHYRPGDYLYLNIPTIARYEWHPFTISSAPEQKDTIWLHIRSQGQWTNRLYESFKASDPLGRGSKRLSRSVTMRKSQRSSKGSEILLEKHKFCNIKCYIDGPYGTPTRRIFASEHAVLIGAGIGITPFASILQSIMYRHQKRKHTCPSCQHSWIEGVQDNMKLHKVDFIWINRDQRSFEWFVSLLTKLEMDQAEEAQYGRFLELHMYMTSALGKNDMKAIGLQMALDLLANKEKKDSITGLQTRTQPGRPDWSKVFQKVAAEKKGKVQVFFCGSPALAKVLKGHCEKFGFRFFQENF

Consider `CCOC(=O)C[C@H]1[C@H](OC(=O)c2ccc(C(=O)c3ccccc3)cc2)[C@@H](NC(=O)c2ccc3ccccc3c2)c2cc(OCCCO)ccc2N1C(=O)Cc1ccc(OC)cc1`, for which the z-score in [1] is 0.739 (inactive); in assay [3], 6.12 (inactive); in [4], 0.448 (inactive); in assay [5], 0.337 (inactive); in assay [6], 0.184 (inactive); in assay [7] it was 0.742. The z-score in [8] was -0.992 (inactive); in assay [9], 0.557 (inactive); in [10] it was 0.161. Besides, in [2], the composite z-score turned out to be 0.138.

For `CCC[C@@H]1C[C@@]1(CCC)[C@@H](NS(=O)(=O)c1cccc2cccnc12)c1ccc(Cl)cc1`, the z-score in assay [1] is -1.61 (inactive); in assay [3], 0.0126 (inactive); in assay [4], 0.765 (inactive); in assay [5] it was -1.01 (inactive); in assay [6], 1.01 (inactive); in assay [7] it was 0.883. Further, the z-score in assay [8] was -0.357 (inactive); in assay [9] it was -0.382 (inactive); in assay [10], 0.127. The same compound had a composite z-score in assay [2] of 0.617.

On to `COc1ccc(C#Cc2ccc3c(c2)[C@]2(C(=O)N3)[C@H](c3ccccc3OCCO)N3[C@H](c4ccccc4)[C@H](c4ccccc4)OC(=O)[C@H]3[C@@H]2C(=O)Nc2nc3ccccc3s2)cc1`, for which the z-score in [1] was -0.89 (inactive); in [3] it was 1.35 (inactive); in assay [4] it was 1.67 (inactive); in [5], 1.46 (inactive); in assay [6], 0.457 (inactive); in assay [7], -0.0333. Besides, the z-score is -1.26 (inactive) in assay [8], -0.977 (inactive) in [9] and -4.34 in assay [10]. In [2], this compound had a composite z-score of 1.78.

With `COCCOC(=O)N1C(=O)[C@@]2(c3ccccc31)[C@H](c1ccc(O)cc1)N1[C@H](c3ccccc3)[C@H](c3ccccc3)OC(=O)[C@H]1[C@@H]2C(=O)Nc1nc2ccccc2s1`, the z-score is 0.894 (inactive) in assay [1]; 1.31 (inactive) in assay [3]; 1.1 (inactive) in assay [4]; 0.109 (inactive) in [5]; 1.41 (inactive) in assay [6]; 0.172 in assay [7]. For the same compound, the z-score in assay [8] was 1.41 (inactive); in [9], 0.449 (inactive); in assay [10], 1.41. The composite z-score in assay [2] amounted to 0.541.

Consider `C=CCC(OC(C)=O)[C@@H]1[C@@H](N(Cc2ccc(-c3ccccc3)cc2)C(=O)c2cccc3ccccc23)c2cc(OCCCO)ccc2N1C(=O)c1ccc(-c2ccccc2)cc1` (stereo not given in full), for which the z-score was 0.82 (inactive) in assay [1]; 0.353 (inactive) in assay [3]; 1.06 (inactive) in assay [4]; -0.291 (inactive) in assay [5]; 0.358 (inactive) in assay [6]; 0.121 in assay [7]. The z-score is 0.299 (inactive) in assay [8], -0.394 (inactive) in [9] and -4.31 in assay [10]. This compound also showed a composite z-score in [2] of 0.46.

As to `COc1cc2c(cc1OC)CN(C(=O)[C@H]1[C@@H]3C(=O)O[C@@H](c4ccccc4)[C@@H](c4ccccc4)N3[C@@H](c3ccc(O)cc3)[C@]13C(=O)Nc1ccc(C#CCCO)cc13)CC2`, the z-score in assay [1] is 0.675 (inactive); in assay [3] it was 1.06 (inactive); in [4] it was 0.736 (inactive); in assay [5], 1.15 (inactive); in assay [6] it was 0.689 (inactive); in assay [7], 0.503. Besides, the z-score in assay [8] is 1.38 (inactive); in [9], -0.0637 (inactive); in assay [10] it was 1.08. This compound gave a composite z-score in [2] of -0.147.

In the case of `C=C(C(=O)CC[C@@H](OC(=O)c1cccnc1)c1ccccc1OCCO)C(C)C`, the z-score is 0.151 (inactive) in assay [1]; 15.1 (active) in [3]; 2.08 (inactive) in [4]; 0.759 (inactive) in [5]; 0.601 (inactive) in assay [6]; 0.149 in assay [7]. For the same compound, the z-score in [8] was -0.551 (inactive); in assay [9], -0.118 (inactive); in assay [10], -1.34. In addition, the composite z-score in assay [2] is 0.106.

Turning to `CCN(CC)c1ccc(N2CC=CC34O[C@@H]5C=CCCOC(=O)C5[C@H]3C(=O)N(CCCCCCO)[C@@H]4C2=O)cc1` (stereo not given in full), the z-score in assay [1] is 3.12 (inactive); in assay [3], 1.25 (inactive); in [4], 0.392 (inactive); in assay [5], 0.474 (inactive); in assay [6], -0.53 (inactive); in assay [7], 0.872. Also, the z-score in assay [8] was -0.089 (inactive); in [9], 0.576 (inactive); in assay [10], 0.762. Besides, the composite z-score in assay [2] is -0.0361.

For `CC(C)[Si]1(C(C)C)O[C@@H](c2ccccc2)c2cc(-c3ccc(-c4ccc(Cl)c(Cl)c4)o3)nc(-c3ccccc3)c21`, the z-score is -1.12 (inactive) in [1]; 0.704 (inactive) in [3]; 0.0805 (inactive) in assay [4]; -0.449 (inactive) in [5]; 0.656 (inactive) in assay [6]; -0.121 in assay [7]. The z-score in [8] is -0.364 (inactive); in assay [9], 1.36 (inactive); in assay [10] it was 1.26. This compound returned a composite z-score in [2] of -0.0611.

As to `CCc1cccc(NC(=O)O[C@H]2[C@H](OC(=O)Nc3ccccc3-c3ccccc3)[C@@H](OC(=O)Nc3ccccc3-c3ccccc3)[C@@H](OC)O[C@@H]2CO)c1`, the z-score in [1] was -1.5 (inactive); in assay [3], 3.37 (inactive); in assay [4], 0.995 (inactive); in [5] it was -0.975 (inactive); in assay [6], 1.31 (inactive); in assay [7] it was -0.84. Moreover, the z-score in assay [8] is -5.54 (inactive); in [9], -1.18 (inactive); in [10], -1.13. In assay [2], this compound returned a composite z-score of 0.419.

In the case of `CC(C)NC(=O)[C@@H]1c2ccccc2C(=O)N(C2Cc3ccccc3C2)[C@H]1c1ccc(CO)cc1`, the z-score was 0.814 (inactive) in [1]; 3.41 (inactive) in [3]; 0.119 (inactive) in assay [4]; 0.121 (inactive) in [5]; 0.182 (inactive) in assay [6]; 0.0063 in assay [7]. Moreover, the figures for the z-score in [8], in assay [9] and in assay [10] were -0.402 (inactive), 0.0797 (inactive) and -0.994, respectively. The composite z-score in assay [2] turned out to be 0.11.

As for `COCCOC(=O)N1C(=O)[C@@]2(c3cc(C#Cc4ccc(OC)cc4)ccc31)[C@H](c1ccc(O)cc1)N1[C@H](c3ccccc3)[C@H](c3ccccc3)OC(=O)[C@H]1[C@@H]2C(=O)N1CCc2cc(OC)c(OC)cc2C1`, the z-score in assay [1] is 0.892 (inactive); in assay [3] it was 1.92 (inactive); in [4], 1.19 (inactive); in assay [5], 0.401 (inactive); in [6] it was 0.827 (inactive); in [7], 0.035. For the same compound, the z-score in [8] is 0.478 (inactive); in [9], 0.398 (inactive); in [10] it was 1.08. In assay [2], this compound showed a composite z-score of 0.134.

(Values after PubChem BioAssay.)
